An excerpt weighted towards active compounds, which were near 1.4% of everything screened.
AID504770: growth inhibition of E. coli YBA685, primary screen, V. cholerae RctB inhibitors. E. coli YBA685 rctB-dependent plasmid, OD600 growth, 3 h; stronger effect = lower value. z-score (no concentration beside the values). hit rate 0.27% among 130,000. AID 504770, 2011; in the data active means z-score below about -2, passing the limit was not always enough
MenB inh: M. tuberculosis MenB inhibitors, primary screen, biochemical, absorbance; hit rate 0.43% among 100,000; MenB enzyme assay, absorbance read-out; 1,4-dihydroxy-2-naphthoyl-CoA synthase (Mycobacterium tuberculosis (strain ATCC 25618 / …; inhibition, % (no concentration beside the values); in the data active means inhibition above about 21%, passing the limit was not always enough
Target sequence (P9WNP5 whole entry, looked up): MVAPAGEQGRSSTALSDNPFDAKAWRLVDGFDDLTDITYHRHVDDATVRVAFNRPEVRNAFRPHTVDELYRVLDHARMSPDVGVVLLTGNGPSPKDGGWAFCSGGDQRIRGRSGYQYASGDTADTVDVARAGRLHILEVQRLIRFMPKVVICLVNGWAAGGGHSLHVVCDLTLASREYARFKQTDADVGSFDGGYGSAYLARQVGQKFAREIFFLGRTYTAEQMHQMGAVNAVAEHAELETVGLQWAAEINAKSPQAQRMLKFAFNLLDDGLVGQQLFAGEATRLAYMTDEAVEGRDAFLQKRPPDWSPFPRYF
MbtI inh: MbtI salicylate synthase inhibitors, primary screen, biochemical, fluorescence intensity; inhibition, % (concentration not given with the values); P9WFX0; purified MbtI enzyme, fluorescence intensity read-out; hit rate 0.89% among 100,000; in the data active means inhibition mostly above about 56%, no sharp cut-off; inactive means mostly below about 77%
Polio RdRp inh: poliovirus RdRp elongation inhibitors, primary screen, biochemical, fluorescence polarization, total intensity | % elongation, % (compound at 16.7 µg/mL) | hit rate 0.66% among 150,000 | poliovirus polymerase elongation; stronger effect = lower value; in the data active means % elongation below about 90%
Numbers stand for hits; ! = not confirmed by another sample.

How did CCOc1ccc(/C=N/O)cc1 do in these assays?
AID504770: inactive; MenB inh: 26; MbtI inh: inactive; Polio RdRp inh: inactive

Results for C=CCN1C(=O)NC(=O)/C(=C/c2ccco2)C1=O ?
AID504770: inactive; MenB inh: inactive; MbtI inh: 98; Polio RdRp inh: inactive

How did COc1ccc(CCN(C)c2nc(N)c3c(N)nc(SCC(=O)O)cc3c2C#N)cc1OC do in these assays?
AID504770: inactive; MenB inh: inactive; MbtI inh: inactive; Polio RdRp inh: 72

Results for O=C(O)CCc1nc2ccccc2c(=O)n1Cc1ccc2c(c1)OCO2 ?
AID504770: inactive; MenB inh: inactive; MbtI inh: inactive; Polio RdRp inh: inactive

What do the screens show for `COc1ccc(S(=O)(=O)N2CCC(NC(=O)NC3CCCC3)CC2)cc1`?
AID504770: inactive; MenB inh: inactive; MbtI inh: inactive; Polio RdRp inh: inactive

How did COc1ccc2c(c1)Cc1sc(NC(=O)c3ccc(Cl)cc3)nc1-2 do in these assays?
Polio RdRp inh: 88

How did C=C1C(C(=O)Nc2ccccc2N2CCOCC2)C1C(=O)Nc1ccccc1N1CCOCC1 (stereo unspecified) do in these assays?
AID504770: inactive; MenB inh: inactive; MbtI inh: inactive; Polio RdRp inh: inactive

Results for O=C(O)COc1ncnc2ccccc12 ?
AID504770: inactive; MenB inh: 27; MbtI inh: inactive; Polio RdRp inh: inactive

Results for CCCN1CCN(CCCNC(=O)c2cc3c(Cl)nc4ccccc4c3s2)CC1 ?
Polio RdRp inh: 67

What do the screens show for `CCN(CC)Cc1cc(C(C)C)c(O)c(C(C)C)c1`?
AID504770: inactive

How did O=C(CCn1c(=O)sc2ccccc21)n1c(=O)sc2ccccc21 do in these assays?
AID504770: inactive; MenB inh: inactive; Polio RdRp inh: 75

Results for COC(=O)c1cc2nc(-c3ccc(F)cc3)cc(C(F)(F)F)n2n1 ?
AID504770: inactive; MenB inh: inactive; Polio RdRp inh: 87

Results for COc1ccc2o/c(=N\O)c(C(N)=O)cc2c1 ?
AID504770: inactive; MenB inh: inactive; MbtI inh: 101.8; Polio RdRp inh: inactive

Results for O=C1NC(=O)C2C3C=CC(O3)C12 (stereo unspecified) ?
AID504770: -3.5; MenB inh: inactive; MbtI inh: inactive; Polio RdRp inh: inactive

How did Cc1ccc(Sc2ncccc2NC(=O)c2ccco2)cc1 do in these assays?
AID504770: inactive

Results for O=C(CSc1c[nH]c2ccccc12)N1CCN(c2ccccc2)CC1 ?
AID504770: inactive

Results for S=C(NCCCn1ccnc1)Nc1ccccc1 ?
AID504770: inactive; MenB inh: inactive; MbtI inh: inactive; Polio RdRp inh: 23

Results for Cn1c(SCC(=O)NN)nc2ccccc21 ?
AID504770: inactive; MenB inh: inactive; MbtI inh: inactive; Polio RdRp inh: inactive

Results for OC(COCC1CC=CCC1)CN(Cc1ccccc1)Cc1ccccc1 (stereo unspecified) ?
AID504770: inactive; MenB inh: inactive; Polio RdRp inh: 86

How did CCC(=O)Nc1ccc2nc(C3CC3)n(Cc3ccc(Cl)cc3)c(=O)c2c1 do in these assays?
AID504770: inactive; MenB inh: 31; MbtI inh: inactive; Polio RdRp inh: inactive

What do the screens show for `O=C(Cc1c(F)cccc1Cl)NCCCn1ccnc1`?
AID504770: inactive; MenB inh: 40; MbtI inh: inactive; Polio RdRp inh: inactive

What do the screens show for `FC(F)Oc1ccc(Cl)cc1COc1ncnc2ccccc12`?
AID504770: inactive; MenB inh: inactive; MbtI inh: inactive; Polio RdRp inh: inactive

How did Cc1ccc2c(c1)c1c3n2CCN(C/C(=N/O)c2ccc(Br)cc2)C3CCC1 (stereo unspecified) do in these assays?
AID504770: inactive; MenB inh: inactive; MbtI inh: inactive; Polio RdRp inh: inactive

Results for O=C1CC(Sc2ccccn2)C(=O)N1c1ccccc1 (stereo unspecified) ?
AID504770: inactive

Results for CCCN(CCC)C(=O)Nc1cn(CC(C)C)c(=O)c2ccccc12 ?
AID504770: inactive; MenB inh: inactive; MbtI inh: inactive; Polio RdRp inh: inactive

How did CCOC(=O)c1c(C)n(C)c2ccc(OCC)cc12 do in these assays?
AID504770: inactive; MenB inh: inactive; Polio RdRp inh: inactive

How did O=C(Sc1cccs1)C1COc2ccccc2O1 (stereo unspecified) do in these assays?
AID504770: -2.3

How did CCCN(CCC)CCCNC(=O)c1cc2c(-c3ccc(OC)c(OC)c3)nn(C)c2s1 do in these assays?
Polio RdRp inh: 83

How did S=c1[nH]c2ccc(Cl)cc2o1 do in these assays?
AID504770: -2; MenB inh: inactive; MbtI inh: 64; Polio RdRp inh: inactive

Results for NS(=O)(=O)c1ccc(-n2ncc(Cl)c(Cl)c2=O)cc1 ?
AID504770: inactive; MenB inh: inactive; MbtI inh: inactive; Polio RdRp inh: 86.0

What do the screens show for `O=S(=O)(c1ccc(Br)cc1)N1CCNCC1`?
AID504770: inactive; MenB inh: inactive; Polio RdRp inh: inactive

Results for COc1cccc(NC(=O)Cn2ccc3c(OC)cccc3c2=O)c1 ?
AID504770: inactive; MenB inh: inactive; MbtI inh: inactive; Polio RdRp inh: inactive

Results for COc1ccccc1CN1CCN(C(CC(C)C)c2nnnn2Cc2ccc(F)cc2)CC1 (stereo unspecified) ?
AID504770: inactive; MenB inh: 33; MbtI inh: inactive; Polio RdRp inh: inactive

What do the screens show for `CC(C)c1ccc(N2C(=O)Cc3c2nc(N)c2c(N)nc(N4CCCC4)c(C#N)c32)cc1`?
AID504770: inactive; MenB inh: inactive; MbtI inh: inactive; Polio RdRp inh: inactive

What do the screens show for `COc1cccc(-c2csc(-c3c(N)c(C(=O)c4ccc5c(c4)OCO5)n4ccccc34)n2)c1`?
Polio RdRp inh: 76

How did Oc1ccc(CN2CCN(c3ccccc3)CC2)c2cccnc12 do in these assays?
AID504770: inactive; MenB inh: inactive; MbtI inh: inactive; Polio RdRp inh: inactive

How did O=C1CSc2nnc(-c3cccs3)n21 do in these assays?
AID504770: inactive; MenB inh: inactive; MbtI inh: inactive; Polio RdRp inh: 57

What do the screens show for `O=c1[nH]c(-c2ccccc2)nc2c1Cc1ccccc1O2`?
AID504770: inactive; MenB inh: inactive; MbtI inh: inactive; Polio RdRp inh: inactive

How did CCOC(=O)c1c(NC(=O)/C(C#N)=C/c2ccc(OC)cc2)sc2c1CCC2 do in these assays?
Polio RdRp inh: inactive

Results for CCOC(=O)/C(=C\c1ccsc1)C1=Nn2c(nnc2-c2ccc(OC)cc2)SC1 ?
AID504770: inactive; MenB inh: inactive; MbtI inh: inactive; Polio RdRp inh: inactive

How did CCn1nc(N)c2c(O)[nH]c(=O)cc21 do in these assays?
AID504770: inactive; MenB inh: inactive; MbtI inh: inactive; Polio RdRp inh: 40

Results for CCN(CC)C(=O)COc1ccccc1C(=O)NCc1ccccc1 ?
AID504770: inactive; MenB inh: 27; MbtI inh: inactive; Polio RdRp inh: inactive

What do the screens show for `CCOC(=O)/C(C#N)=C\C1=C(N2CCCC2)CC(C)(C)OC1`?
AID504770: inactive; MenB inh: inactive; MbtI inh: 62.2; Polio RdRp inh: inactive

Results for COc1ccc(-c2noc(N3CCC(C(=O)NCc4cccc(Cl)c4)CC3)n2)cc1 ?
AID504770: inactive; MenB inh: inactive; MbtI inh: inactive; Polio RdRp inh: inactive

Screening results as filed in PubChem BioAssay.
